# Measured values taken from paper PMC4336329 (PLoS ONE, 2015).
# In all, about 310,000 compounds went through this assay and about 2,200 (0.71%) showed an effect of 50% or more. Effects have a minus sign here. For the sample, strong results were picked, then their nearest neighbours and some compounds at random.
# Target: human ether-à-go-go-related gene (hERG) potassium channel (human, UniProt Q12809)
# Experiment: primary screen, population patch clamp on CHO cells stably expressing hERG; higher = less effect of the substance
# Chain of human ether-à-go-go-related gene (hERG) potassium channel (Q12809 whole entry, looked up): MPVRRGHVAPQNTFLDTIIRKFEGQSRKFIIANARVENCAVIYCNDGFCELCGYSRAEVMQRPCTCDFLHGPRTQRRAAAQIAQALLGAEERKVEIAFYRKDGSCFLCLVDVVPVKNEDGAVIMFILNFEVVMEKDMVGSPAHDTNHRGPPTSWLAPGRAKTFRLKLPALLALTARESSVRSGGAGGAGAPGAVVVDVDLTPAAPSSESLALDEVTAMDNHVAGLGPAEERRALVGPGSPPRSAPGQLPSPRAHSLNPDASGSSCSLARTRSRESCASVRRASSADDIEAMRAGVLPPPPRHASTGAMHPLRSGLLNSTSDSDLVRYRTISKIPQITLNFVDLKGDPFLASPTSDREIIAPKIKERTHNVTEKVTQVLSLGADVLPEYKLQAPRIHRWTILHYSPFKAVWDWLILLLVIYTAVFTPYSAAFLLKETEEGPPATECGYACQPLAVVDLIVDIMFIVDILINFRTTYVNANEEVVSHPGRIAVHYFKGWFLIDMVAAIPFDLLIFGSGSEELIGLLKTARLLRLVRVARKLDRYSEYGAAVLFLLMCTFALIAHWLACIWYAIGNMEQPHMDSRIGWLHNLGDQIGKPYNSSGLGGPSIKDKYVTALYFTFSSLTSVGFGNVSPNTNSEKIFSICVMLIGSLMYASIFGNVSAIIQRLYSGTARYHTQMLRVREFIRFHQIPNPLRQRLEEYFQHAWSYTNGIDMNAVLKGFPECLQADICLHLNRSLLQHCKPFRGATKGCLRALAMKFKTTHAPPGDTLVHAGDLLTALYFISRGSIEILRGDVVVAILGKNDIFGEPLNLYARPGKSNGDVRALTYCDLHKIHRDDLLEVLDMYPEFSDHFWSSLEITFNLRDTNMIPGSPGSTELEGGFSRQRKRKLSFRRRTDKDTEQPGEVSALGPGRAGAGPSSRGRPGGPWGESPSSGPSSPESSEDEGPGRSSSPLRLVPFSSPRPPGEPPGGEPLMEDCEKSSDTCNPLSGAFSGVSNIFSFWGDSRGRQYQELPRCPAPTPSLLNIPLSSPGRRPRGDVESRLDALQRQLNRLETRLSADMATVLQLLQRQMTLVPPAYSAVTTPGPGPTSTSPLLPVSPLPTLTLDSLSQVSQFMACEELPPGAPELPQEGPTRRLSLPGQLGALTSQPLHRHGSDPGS
row,Compound,"hERG current change (%, negative = inhibition) at 1uM"
1,COc1ccc(CNC2CCN(Cc3ccccc3)CC2)cc1,-3.31%
2,CCOc1ccc(NC(=O)CN2CCN(C3c4ccccc4-c4ccccc43)CC2)cc1,-25.5%
3,O=[N+]([O-])c1ccc(NC2CCN(Cc3ccccc3)CC2)c([N+](=O)[O-])c1,-60%
4,CN(C)C/C=C(/c1ccc(Br)cc1)c1cccnc1.Cl,-60.8%
5,CN1CCN(CC(=O)Nc2ccc([N+](=O)[O-])cc2Br)CC1,-55.8%
6,CCCCn1c(N)c(N(CC(C)C)C(=O)C2CCN(S(=O)(=O)c3ccc(C)cc3C)CC2)c(=O)[nH]c1=O,2.62%
7,CSc1nnc(-c2ccc(O)cc2)n1C,-1.62%
8,COc1ccc(OC)c(/C=N/N(C)c2ccccc2)c1,12.4%
9,Cc1cccc(OCC(O)Cn2c(=N)n(CCN3CCCCC3)c3ccccc32)c1.Cl (stereo not drawn),-59.8%
10,CO/N=C(\Cn1ncc(NC2CCCCC2)c(Br)c1=O)c1ccc(Cl)cc1,-1.74%
11,CCCn1c(=O)c(C(=O)Nc2ccccc2C(=O)OCC)c(O)c2ccccc21,16.2%
12,O=C(NCc1ccncc1)/C(=C\c1ccc(F)cc1)NC(=O)c1ccccc1,-52.3%
13,Brc1ccc(-[n+]2c(-c3ccccc3)cc(-c3ccccc3)cc2-c2ccccc2)cc1.[O-][Cl+3]([O-])([O-])[O-],-18.7%
14,O=C(c1ccccc1)N1CCN(c2ccccc2F)CC1,9.77%
15,CCOC(=O)C1(Cc2ccc(Cl)cc2)CCN(Cc2nccn2CC)CC1,-57%
16,O=C(c1ccco1)N1CCN(C(=O)C2CC(=O)N(c3ccc(Cl)cc3)C2)CC1 (stereo not drawn),-80.2%
17,CC(C)(C)c1nc(NCC2CCCO2)c2nnn(Cc3ccccc3)c2n1 (stereo not drawn),13.9%
18,CCOc1ccccc1N1CCN(C(=O)CCCN2C(=O)c3cccc4cccc(c34)C2=O)CC1,2.15%
19,COc1ccc(-n2c(SCC(=O)Nc3nc(C)cs3)nnc2-c2ccoc2C)cc1,-85%
20,CN(CCc1ccccn1)Cc1ccc(Cl)c(Cl)c1,-0.903%
21,CCOc1ccc(CN(C)C(C)C(=O)NCCc2ccc(F)cc2)cc1 (stereo not drawn),-57.1%
22,CCOC(=O)c1ccc(NC(=S)N(CCN2CCCCCC2)Cc2ccco2)cc1,-87.2%
23,N#CCCSc1ncnc2c1oc1ccccc12,4.55%
24,CC1CN(CC(=O)Nc2ccc([N+](=O)[O-])cc2Br)CC(C)O1 (stereo not drawn),4.18%

row,Compound,"hERG current change (%, negative = inhibition) at 1uM"
1,COc1ccc(-c2cc(N)n(S(=O)(=O)Cc3ccccc3)n2)c(OC)c1,-4.34%
2,Cl.N=c1n(CCN2CCCC2)c2ccccc2n1CC(O)c1ccc(Cl)c(Cl)c1 (stereo not drawn),-33.2%
3,Nc1nc(SCC(=O)c2ccc([N+](=O)[O-])cc2)n[nH]1,1.72%
4,CN(C)CCCOC(=O)c1ccc(Br)cc1,-6.15%
5,CCOC(=O)C1(CCc2ccccc2)CCN(Cc2ccccn2)CC1,-57.1%
6,CCOC(=O)C1(CCOc2ccccc2)CCN(Cc2cccc(OC)c2)CC1,-24.4%
7,Cc1cccc(C(=O)NCC2CCN(C(=O)c3cccc(C)c3)CC2)c1,-2.21%
8,CCN(CC)S(=O)(=O)c1ccc(C)c(NC(=O)CN2CCN(C)CC2)c1.O=C(O)C(=O)O,6%
9,CSc1nc(C)c2c(n1)N(c1ccc(F)cc1)CC2,20.1%
10,CC1CCN(CCCCOc2ccc(C(=O)c3ccccc3)cc2)CC1.O=C(O)C(=O)O,-72.4%
11,COc1ccc(/C=N/Nc2ccc(C(F)(F)F)cc2[N+](=O)[O-])cc1O,3.36%
12,CCCc1cc(=O)oc2cc(C)cc(OCC(=O)NCc3ccncc3)c12,-48%
13,O=C(c1ccc(-c2ccccc2)c(F)c1)C1CCCN(CCCn2cccn2)C1 (stereo not drawn),-38.6%
14,CC(=O)c1ccc2c(c1)OCCOCCOCCO2,12.3%
15,c1ccc(C(c2nnnn2Cc2ccco2)N2CCN(c3nc4ccccc4s3)CC2)cc1 (stereo not drawn),8.1%
16,Cc1ccc(N2CC(C(=O)N3CCC4(CC3)CC(=O)c3ccccc3O4)CC2=O)cc1 (stereo not drawn),-47.4%
17,O=C(c1ccc2c(c1)OCO2)C1CCCN(Cc2ccc(F)c(F)c2)C1 (stereo not drawn),5.03%
18,O=C1c2ccccc2C(=O)N1/N=C/c1ccc(O)c(O)c1,13.9%
19,COc1ccc(CN2CCC(n3nccc3NC(=O)C3CCCC3)CC2)c(OC)c1,-70.6%
20,CSCCC(NC(=O)c1cc(C(C)(C)C)oc1C)C(=O)O (stereo not drawn),15.6%
21,O=C(c1ccc2nsnc2c1)N1CCN(c2ccc([N+](=O)[O-])cc2)CC1,-57.4%
22,CCOC(=O)C1(CCc2ccccc2)CCN(Cc2csc(C(C)=O)c2)CC1,-33.6%
23,O=C(c1cc2cc([N+](=O)[O-])ccc2oc1=O)N1CCN(C2CCCCC2)CC1,-60.8%
24,CN(C)c1cccc(/C=C(\C#N)c2ccccc2)c1,14.2%

row,Compound,"hERG current change (%, negative = inhibition) at 1uM"
1,O=C(Nc1cccc(NC(=O)c2ccccc2Cl)c1)c1ccc(F)cc1,7.98%
2,COc1cccc(CN2CCNC(=O)C2CC(=O)N2CCCCO2)c1OC (stereo not drawn),7.47%
3,O=C(NC(CC(=O)N1CCN(c2ccccc2O)CC1)c1ccccc1)c1ccccc1Cl (stereo not drawn),-15.6%
4,Cc1nc2ccc3nc(NC(=O)c4ccc5c(c4)OCCO5)sc3c2s1,9.46%
5,Cc1ccc(OCCNC(=O)c2ccc(NC(=O)CC3SC(N4CCCC4)=NC3=O)cc2)cc1 (stereo not drawn),-6.94%
6,CCCCN(CCCC)CCNC(=O)CN1C(=O)CSc2ccc(S(=O)(=O)N3CCOCC3)cc21,-3.76%
7,CC(=O)Nc1ccc(S(=O)(=O)Oc2ccc(N3C(=O)C4CCCCC4C3=O)cc2)cc1 (stereo not drawn),15.5%
8,Cc1cc(NC(=O)CSc2nc3c(c(=O)n2-c2ccccc2)SC(C)C3)no1 (stereo not drawn),-8.78%
9,NNC(=O)C1CC(O)CN1S(=O)(=O)c1ccc(Cl)cc1 (stereo not drawn),6.56%
10,CC(=O)C[C@H]1c2ccccc2S(=O)(=O)N1C1CCCC1,14.6%
11,COCCCNC(=O)C(=O)Nc1cc2c3c(c1)CCN3C(=O)CC2,21.5%
12,CC(=O)c1ccc(C(=O)NC2CC(C)(C)Cc3c2cnn3-c2ccccc2)cc1 (stereo not drawn),5.88%
13,CCCCC(c1nnnn1C1CCCC1)N1CCN(C(=O)c2ccco2)CC1.Cl (stereo not drawn),-13.5%
14,S=c1[nH]nc(-c2cc(-c3ccco3)[nH]n2)n1-c1ccccc1,3.15%
15,CCCCN(C)C(=O)C1CCN(Cc2cccnc2)CC1,10.1%
16,Cc1cccc(N(CC(O)CN(C)C)S(=O)(=O)c2ccccc2)c1.Cl (stereo not drawn),-50.1%
17,O=C(Cc1ccc(Br)cc1)Nc1cccc(-c2cn3c(n2)SCC3)c1,12.2%
18,CCc1ccc(CN2CCN(Cc3ccc(SC)cc3)CC2)cc1.O=C(O)C(=O)O,-27.1%
19,CC(C)c1ccc(CNc2ccc([N+](=O)[O-])cn2)cc1,9.11%
20,O=C(/C=C/c1ccccc1)N1CCN(c2ccccn2)CC1,-3.17%
21,COC(=O)C1=NN(N=O)C2(CC(=O)N(c3cc(C)cc(C)c3)C2=O)C1 (stereo not drawn),9.48%
22,Cc1cc(C)nc(SCc2ccc(C(=O)N/N=C/c3cccc(O)c3O)cc2)n1,10.8%
23,CCCn1c(SCC(=O)Nc2cccc(C(=O)OCC)c2)nnc1-c1ccoc1C,5.88%
24,CCN(CC)S(=O)(=O)c1cccc(C(=O)NCCc2ccccc2)c1,-5.67%

row,Compound,"hERG current change (%, negative = inhibition) at 1uM"
1,CCOC(=S)SCC(=O)Nc1nc(-c2ccc(Br)cc2)cs1,-92%
2,COc1cc2c(cc1OC)C(=O)Cc1ccc3c(c1CN(C)CC2)OCO3,-39.4%
3,CCC(CC)C(=O)Nc1ccc(C)c(O)c1,5.34%
4,CC(=O)c1c(C)nn(CCC(=O)O)c1C,12.2%
5,CC(=O)CCc1ccc(OCCCCN2CCC(Cc3ccccc3)CC2)cc1.O=C(O)C(=O)O,-68.3%
6,CCOC(=O)CSc1nc(CC)nc2ccccc12,4.2%
7,Cl.Clc1ccc(SCCOCCN2CCc3ccccc3C2)cc1,8.68%
8,CN(C)C1(CNC(=O)Nc2ccc(Cl)c(Cl)c2)CCCCC1,3.77%
9,O=C(O)CCn1cc(C=C2C(=O)NC(=O)NC2=O)c(-c2cc3ccccc3oc2=O)n1,20.6%
10,CC(=O)c1cc(F)c(N2CCN(C(=O)COc3ccc(F)cc3)CC2)cc1C,-38.2%
11,COc1ccc2[nH]c(CN3CCC(CO)(CCOc4ccccc4)CC3)c(C)c2c1,9.37%
12,COC(=O)c1cc(C(=O)OC)cc(N2C(=O)CC(NNC(=O)c3ccccc3Br)C2=O)c1 (stereo not drawn),4.08%
13,Cc1cccc(NC(=S)NCCN(C2CCCCC2)C2CCCC2)c1,-1.59%
14,CN1CCN(c2ccc(NC(=O)c3ccc([N+](=O)[O-])o3)cc2Cl)CC1,-13.7%
15,O=C1CN(S(=O)(=O)c2cccc(C(=O)O)c2)c2ccccc2N1,11.3%
16,COc1ccc(C(CCN2CCCC2)c2c(O)cc(OC)cc2OC)cc1 (stereo not drawn),-21.1%
17,O=C(NCCN1CCOCC1)/C(=C\c1ccc(F)cc1)NC(=O)c1ccccc1,-51.7%
18,CCCCN(C)CCNC(=O)CN1C(=O)CSc2ccc(S(=O)(=O)N3CCCCC3)cc21,-6.21%
19,Cc1c(C(=O)N2CCN(c3ccc(F)cc3)CC2)sc2nc(-c3ccccc3)cn12,-2.42%
20,O=C(Nc1cnccn1)C1c2ccccc2Oc2ccccc21,0.161%
21,Cc1ccccc1CC1(CO)CCCN(C(=O)c2ccccc2N(C)C)C1 (stereo not drawn),10.9%
